PubChem BioAssay (NCATS)
Records with an inconclusive call do not appear. A call without a number means that no potency is given here. The source made the active and inactive calls. Unless noted, calls follow the shape of the dose curve; as a rule, active = well fitted curve in the direction sought with a large enough effect; inconclusive = small, poorly fitted or top-dose-only effect, or another doubt; inactive = no such curve, though single readings can be large; an effect the other way counts as inactive or inconclusive.

How the values were obtained:
[1] = biological target: Aldehyde dehydrogenase, mitochondrial (Homo sapiens) (UniProt P05091); experiment: qHTS for Inhibitors of the Aldehyde Dehydrogenase Family (ALDH2) Confirmatory screens (AID 2061303; active = well fitted inhibition curve with a large enough effect; title and protocol of this record describe different tests; also: nearly all actives have a fitted effect of over 45% in size; also: potency is read from the fitted curve at half-maximal effect)
[2] = qHTS for Inhibitors of the Aldehyde Dehydrogenase Family (ALDH1A2, ALDH1A3, ALDH2, ALDH3A1) (AID 2061307); also: nearly all actives have a fitted effect of over 50% in size; as to potency: test system not described further here; potency is read from the fitted curve at half-maximal effect
[3] = biological target: Aldehyde dehydrogenase, mitochondrial (Homo sapiens) (UniProt P05091); experiment: qHTS for Inhibitors of the Aldehyde Dehydrogenase Family (ALDH2) Primary screen (AID 2061308); also: nearly all actives have a fitted effect of over 55% in size; also: potency is read from the fitted curve at half-maximal effect
[4] = biological target: Retinaldehyde dehydrogenase 3 (Homo sapiens) (UniProt P47895); experiment: qHTS for Inhibitors of the Aldehyde Dehydrogenase Family (ALDH1A3) Confirmatory screens (AID 2061311); also: nearly all actives have a fitted effect of over 60% in size; also: potency is read from the fitted curve at half-maximal effect
[5] = biological target: Retinal dehydrogenase 2 (Homo sapiens) (UniProt O94788); experiment: qHTS for Inhibitors of the Aldehyde Dehydrogenase Family (ALDH1A2) Confirmation screens (AID 2061314); also: nearly all actives have a fitted effect of over 65% in size; also: potency is read from the fitted curve at half-maximal effect
[6] = biological target: Retinaldehyde dehydrogenase 3 (Homo sapiens) (UniProt P47895); experiment: qHTS for Inhibitors of the Aldehyde Dehydrogenase Family (ALDH1A3) Primary screen (AID 2061315)
[7] = biological target: Aldehyde dehydrogenase 1A1 (Homo sapiens) (UniProt P00352); experiment: qHTS for Inhibitors of the Aldehyde Dehydrogenase Family (ALDH1A1) Confirmatory screens (AID 2061316); also: nearly all actives have a fitted effect of over 65% in size

Row | SMILES | Potency [1] | Potency [2] | Potency [3] | Potency [4] | Potency [5] | Potency [6] | Potency [7]
1 | Cc1ccccc1C[C@H](C(=O)O)N1C(=O)c2ccc(C(=O)O)cc2C1=O | inactive | inactive | inactive | inactive | inactive | inactive | inactive
2 | COc1ccc(C2Nc3ccccc3C(=O)N2Cc2ccc(Cl)cc2)cc1COc1ccc(NC(C)=O)cc1 (stereo not drawn) | 3.98 µM (active) | 2.25 µM (active) | inactive | 3.55 µM (active) | 12.7 µM (active) | inactive | –
3 | Cc1cn([C@H]2C[C@H](N[S+](=O)([O-])Cc3ccc(Cl)cc3)[C@@H](CO)O2)c(=O)[nH]c1=O | inactive | inactive | inactive | inactive | inactive | inactive | –
4 | C[C@@H](N)C(=O)Nc1ccc(Cl)cc1C(=O)c1ccc[nH]1 | inactive | inactive | inactive | inactive | inactive | inactive | –
5 | CCCCNc1ccc(C(=O)OCCN(CC)CC)cc1 | inactive | inactive | inactive | inactive | inactive | inactive | inactive
6 | CC(=O)Nc1sc2c(c1-c1cc3ccccc3[nH]1)CCNC2 | inactive | inactive | inactive | inactive | 28.3 µM (active) | inactive | –
7 | O=C1NC(=O)/C(=C/c2cccn2-c2ccc(P(O)O)cc2)N1 | inactive | inactive | inactive | inactive | inactive | inactive | inactive
8 | Cc1nc2ccccn2c1P(=O)(c1ccccc1)c1ccccc1 | inactive | inactive | inactive | inactive | inactive | inactive | inactive
9 | CCC(=O)C1CCCN(C(=O)CC(c2ccc3c(c2)OCO3)c2c(O)cc(OC)cc2OC)C1 (stereo not drawn) | inactive | inactive | inactive | inactive | inactive | inactive | inactive
10 | Cc1cc(NC(=O)c2ccc([S+](=O)([O-])NCc3ccc(Cl)c(Cl)c3)cc2)no1 | inactive | inactive | inactive | inactive | inactive | inactive | inactive
11 | FC(F)(F)c1ccccc1-c1nc(NCc2ccc(-c3cccnc3)cc2)c2ccccc2n1 | inactive | inactive | inactive | 10.1 µM (active) | inactive | inactive | –
12 | Cc1cc(C)n2ncc(C(=O)Nc3ccc4c(c3)OCO4)c2n1 | inactive | inactive | inactive | inactive | inactive | inactive | –
13 | O=C(O)c1ccc2c(c1)C(=O)N([C@]1(C(=O)O)C[C@H]1c1ccccc1)C2=O | inactive | inactive | inactive | inactive | inactive | inactive | –
14 | NC1CCN(c2cnc3c(O)ccc(C(=O)O)c3c2)CC1 | inactive | inactive | inactive | 20.1 µM (active) | 14.2 µM (active) | inactive | –
15 | O=C(Nc1ccccc1)OCc1c(-c2ccccc2)no[n+]1[O-] | inactive | 11.3 µM (active) | inactive | inactive | inactive | inactive | –
16 | O=C(C1CCN(c2nc(-c3ccc(Br)cc3)cs2)CC1)N1CCOCC1 | inactive | 11.3 µM (active) | inactive | inactive | inactive | inactive | inactive
17 | Cn1nnnc1Sc1ncnc2scc(Br)c12 | inactive | inactive | inactive | inactive | inactive | inactive | –
18 | O=C1c2ccccc2NC(c2ccc(-c3ccc(Br)cc3)o2)N1O (stereo not drawn) | 0.891 µM (active) | 11.3 µM (active) | 1 µM (active) | 12.7 µM (active) | 12.7 µM (active) | inactive | –
19 | Cc1cccc2c(C(=O)O)cc(Cl)nc12 | inactive | inactive | inactive | inactive | inactive | inactive | inactive
20 | CC(=O)Nc1sc2c(c1-c1cnn(C(C)=O)c1)CCNC2 | inactive | inactive | inactive | inactive | inactive | inactive | –
